POLI inh: DNA polymerase iota (human) inhibition; actives 1% (n = 390,000); Pol iota fluorescent replication assay, 10 min; Potency, µM (highest dose often 115 µM), for inactives: top-dose activity, negative = inhibition, hits mostly inhibitors; AID 588590; Q9UNA4; note: potency is the fitted concentration of half-maximal effect
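Fluorescent replication assay read twice, at 0 min and 10 min after adding 50 nM (final) substrate. Enzyme (10 nM) and compounds were first incubated 15 min at room temperature; enzyme-free buffer wells were negative controls.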
Pol kappa inh-1: blocks human DNA polymerase kappa activity; Potency, µM (series often up to 107 µM), inactives show at the top dose activity, negative = inhibition, most hits filed as inhibitors; Q9UBT6; actives 0.53% (n = 400,000); AID 588579; purified Pol kappa, fluorescent DNA synthesis assay, 10 min; note: potency is the fitted concentration of half-maximal effect; % is set by controls: 0 for no effect and ±100 for the full control effect
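Kinetic fluorescence screen: compound preincubated 15 min RT with 10 nM enzyme; 50 nM substrate (final) initiates; reads at 0/10 min.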
TDP1 inh: TDP1 (human) enzyme inhibition | Q9NUW8 | recombinant TDP1, AlphaScreen DNA substrate cleavage | Potency, µM (titrated, usually from 130 µM), inactives show top-dose activity change, negative = inhibition, hits mostly inhibitors | actives 0.28% (n = 350,000) | AID 485290; note: potency is the fitted concentration of half-maximal effect; % is set by controls: 0 for no effect and ±100 for the full control effect; nearly all actives have a fitted effect of over 40% in size
Target sequence (Q9NUW8 whole entry, looked up): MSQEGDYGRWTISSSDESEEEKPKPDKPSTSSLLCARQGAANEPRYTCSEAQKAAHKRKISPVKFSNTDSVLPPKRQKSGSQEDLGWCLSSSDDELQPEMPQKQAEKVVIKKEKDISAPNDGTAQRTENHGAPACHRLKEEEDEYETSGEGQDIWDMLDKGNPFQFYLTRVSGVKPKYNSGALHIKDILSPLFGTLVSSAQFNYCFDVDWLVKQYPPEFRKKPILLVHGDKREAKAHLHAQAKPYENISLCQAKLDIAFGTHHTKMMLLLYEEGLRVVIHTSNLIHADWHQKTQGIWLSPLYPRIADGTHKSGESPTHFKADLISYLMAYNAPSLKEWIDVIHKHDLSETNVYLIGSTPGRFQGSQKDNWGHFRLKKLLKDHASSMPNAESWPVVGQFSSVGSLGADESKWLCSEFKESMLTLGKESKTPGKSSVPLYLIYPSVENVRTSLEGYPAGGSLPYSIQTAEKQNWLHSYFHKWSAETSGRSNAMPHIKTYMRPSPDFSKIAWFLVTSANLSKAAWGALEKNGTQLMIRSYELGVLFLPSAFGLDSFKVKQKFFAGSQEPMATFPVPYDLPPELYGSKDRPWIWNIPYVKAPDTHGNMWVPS
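Recombinant human Tdp1 (E. coli-expressed, 1 nM final) preincubated with compounds 15 min at room temperature, then 5'-biotin/3'-phosphotyrosine-FITC DNA substrate (15 nM final) added for 5 min. AlphaScreen beads (10 ug/ml final) added 10 min; cleavage lowers signal.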
POLB inh: blocks human DNA polymerase beta activity; P06746; Pol beta primer extension/strand displacement, fluorescence kinetic; Potency, µM (highest dose often 114 µM), without a hit: at the highest dose activity change, negative = inhibition, most hits filed as inhibitors; actives 1.3% (n = 340,000); AID 485314; note: potency is the fitted concentration of half-maximal effect; % is set by controls: 0 for no effect and ±100 for the full control effect
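Curves were derived by four-parameter Hill fits of normalized qHTS data. The kinetic fluorescent primer-extension read was taken at 0 and 10 min after 50 nM substrate, following a 15 min room-temperature preincubation of 10 nM enzyme with compounds.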
Pol eta inh-1: inhibitors of human DNA polymerase eta; AID 588591; Potency, µM (titrated, usually from 114 µM), for the others: at the top dose activity change, negative = inhibition, most hits filed as inhibitors; Q9Y253; actives 1.2% (n = 390,000); recombinant Pol eta, fluorescent DNA replication assay; note: potency is the fitted concentration of half-maximal effect; % is set by controls: 0 for no effect and ±100 for the full control effect
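Pol eta at 10 nM preincubated with compounds 15 min at room temperature; reaction started with fluorescent substrate (50 nM final) and read kinetically at 0 and 10 min.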
GALK inh confirm: confirmation of human galactokinase (GALK) inhibitors; Potency, µM (top dose mostly 115 µM), inactives show at the highest dose activity, negative = inhibition, actives largely listed as inhibitors; purified GALK, Kinase-Glo ATP depletion luminescence; shares compounds with Pol eta inh-1; AID 2015; actives 70% (n = 150)
Redox cycling: counter-screen for GALK inhibitors: redox cycling H2O2 generation; Phenol red-HRP H2O2 redox cycling, absorbance 600 nm; actives 40% (n = 150); Potency, µM (titrated, usually from 115 µM), inactives show top-dose activity change, negative = H2O2 signal, actives largely listed as inhibitors; shares compounds with Pol eta inh-1
HEK293 tox: HEK-293 cytotoxicity, GALK inhibitor secondary | actives 10% (n = 170) | shares compounds with Pol eta inh-1 | HEK-293 viability, ATP luminescence (CellTiter-Glo), 24/48 h | Potency, µM (doses to about 46.1 µM), without a hit: at the top dose activity change, negative = cytotoxicity, most hits filed as inhibitors; note: potency is the fitted concentration of half-maximal effect; % is set by controls: 0 for no effect and ±100 for the full control effect
Pol kappa inh-2: Pol kappa (human) inhibition, cherry-pick confirmation; actives 76% (n = 920); purified Pol-kappa, fluorescent strand-displacement substrate; Potency, µM, actives largely listed as inhibitors; AID 720501; shares compounds with Pol eta inh-1; note: potency is the fitted concentration of half-maximal effect
Pol eta inh-2: confirmation of human DNA polymerase eta inhibitors. Pol eta primer extension, TAMRA/BHQ fluorescence, 10 min. Potency, µM, actives largely listed as inhibitors. shares compounds with Pol eta inh-1. actives 64% (n = 2,600); note: potency is the fitted concentration of half-maximal effect
An asterisk follows results filed as active; ? = inconclusive; · = no result shown; [ ] = dose if it differs, or a comment. The list is not random: actives were taken first. Their share in the collection is about 2.4%. Calls come from the whole dose curve; as a rule, active = well fitted curve in the direction sought with a large enough effect; inconclusive = small, poorly fitted or top-dose-only effect, or another doubt; inactive = no such curve, though single readings can be large; an effect the other way counts as inactive or inconclusive.

SMILES	POLI inh	Pol kappa inh-1	TDP1 inh	POLB inh	Pol eta inh-1	Pol eta inh-2	others
N#CC1=C(S)N(c2ccc(F)cc2)C(c2cccs2)NC1=O (stereo not drawn)	11.6%	-12.6%	2.8%	0.4%	-13.8%	·
O=C(O)c1cc(N/N=C2/CC(c3ccccc3)Oc3ccccc32)ccc1Cl (stereo not drawn)	?	?	-4.7%	39.8µM*	20µM*	60.1*
COc1cc(/C=N/NC(=O)c2cc(-c3c(C)nn(-c4ccccc4)c3C)n[nH]2)ccc1O	3.16µM*	?	5.4%	?	20µM*	53.6*
O=C(CSc1nc2ccccc2c(=O)n1Cc1ccco1)NCc1ccco1	31.6µM*	?	·	?	79.4µM*	?
O=C(O)c1ccc(COCC(F)(F)C(F)F)o1	-16.1%	-24.1%	?	28.2µM*	17.8µM*	?
CCOC(=O)c1cc(-c2ccc(/C=C3/C(=O)NC(=O)C(C#N)=C3C)o2)ccc1Cl	?	?	-7.9%	35.5µM*	28.2µM*	47.8*
Cn1ncc(Cl)c1C(=O)Nc1cccc(Cl)c1	32.8%	-14.5%	0.0%	25.1%	-2.8%	·
O=S(=O)(c1ccccc1C(F)(F)F)N1CCN(c2nc(-c3cccs3)nc3ccccc23)CC1	?	10.0%	0.3%	·	·	·
Nc1c(C(=O)Nc2cccc(C(=O)O)c2)sc2nc3c(cc12)CCCC3	23.1%	-8.8%	-16.1%	1.3%	?	?	Pol kappa inh-2=21.2*
CC(C(=O)N(C)C1CCS(=O)(=O)C1)N1C(=O)/C(=C/c2ccco2)SC1=S (stereo not drawn)	31.6µM*	?	-15.8%	?	22.4µM*	75.7*
Cc1ccc(C(=O)CC(=O)c2cc(Cl)ccc2O)cc1	-16.7%	-5.2%	5.1%	-0.8%	-14.2%	·
O=C1/C(=C/c2ccncc2)CCC/C1=C\c1ccncc1	10µM*	-17.8%	6.2%	-2.1%	44.7µM*	?
CC1=C(c2ccc(C(C)C)cc2)S(=O)(=O)N=C1N1CCC(C(=O)NCc2ccco2)CC1	19.3%	2.0%	0.6%	-1.8%	·	·
CCOc1cc(CO)cc(Br)c1OCC(=O)O	?	-34.4%	·	·	15.8µM*	84.9*
COc1cc(-c2cc(=O)c3c(O)c(OC)c(OC)cc3o2)cc(OC)c1O	?	79.4µM*	·	28.2µM*	22.4µM*	67.5*
CC(=O)/C=C/c1ccc2c(c1)S(=O)(=O)N(C1CCCC1)[C@H]2CC(C)=O	?	-40.6%	·	·	·	·
COc1cccc(Cc2nc3ccccc3nc2SCC(=O)NCCc2ccccc2)c1	13.4%	-4.4%[60.1 µM]	2.7%	?	-26.8%	·
COc1ccc(S(=O)(=O)CC(=O)c2cc3cc(Br)ccc3oc2=O)cc1	12.6µM*	?	5.7%	10µM*	28.2µM*	?
CC(C)(C)n1ncc2c(=O)n(Cc3ccc(Cl)c(C(F)(F)F)c3)cnc21	8.8%	1.3%	·	·	·	·
COc1cccc2nc3c(C(=O)NCCN(C)C)cccc3cc12	?	-45.7%	·	·	?	·
COc1ccc(OCC(=O)N/N=C\c2ccco2)cc1	11.4%	1.9%	8.4%	10.5%	0.3%	·
CCCCN(CCC#N)c1ccc(/C=C/c2ccnc3ccccc23)cc1	-20.5%	-2.2%	·	·	·	·
O=[N+]([O-])c1cc(Cl)cc(/C=N\Nc2ccccn2)c1O	-9.2%	-2.8%	12.8%	1.6%	-15.3%	·
C=CCn1c(SCC(=O)Nc2sc3c(c2C#N)CCC3)nnc1C1COc2ccccc2O1 (stereo not drawn)	?	-4.9%	-1.5%	?	?	·
COc1cc(/C=C2\SC(=S)N(NC(=O)c3ccccc3O)C2=O)ccc1O	14.1µM*	?	·	?	?	·	Pol kappa inh-2=42.3*
SMILES	POLI inh	Pol kappa inh-1	TDP1 inh	POLB inh	Pol eta inh-1	Pol eta inh-2	others
O=C1/C(=C/C=C/c2ccco2)SC(=S)N1c1ccc(O)cc1	?	7.94µM*	·	3.16µM*	3.55µM*	60.1*
CSCC[C@H](NC(=O)[C@H](CC(C)C)N1CCC(NC(=O)[C@@H](NC(=O)[C@H](Cc2ccccc2)NC(=O)[C@H](CO)NC(=O)[C@H](CC(=O)O)NC(=O)[C@@H](N)CCCCN)C(C)C)C1=O)C(N)=O (stereo partly drawn)	·	-5.9%[60.1 µM]	8.9%	·	·	·
Cc1cc(NS(=O)(=O)c2ccc(NC(=O)COc3ccccc3[N+](=O)[O-])cc2)no1	35.5µM*	?	2.9%	17.8µM*	20µM*	67.5*
CC(=O)N[C@H]1CSSC[C@@H](C(=O)N2CCC[C@H]2C(=O)N2CCC[C@H]2C(=O)N[C@@H](CCCCN)C(=O)N[C@@H](CC(=O)O)C(N)=O)NC(=O)CNC(=O)[C@H](Cc2c[nH]c3ccccc23)NC(=O)[C@H](CCCNC(=N)N)NC(=O)[C@@H](Cc2ccc(Cl)c(Cl)c2)NC(=O)[C@H](Cc2cnc[nH]2)NC(=O)[C@H](CCC(=O)O)NC1=O	·	-5.2%[12 µM]	14.1%	·	·	·
Cc1ccc(C)n1-c1c(C(=O)NCCCN2CCN(c3ccc(F)cc3)CC2)sc2ncccc12	20.8%	-7.6%[60.1 µM]	7.7%	-1.1%	-11.8%	·
CC1(C)CC(=O)C2=C(C1)NC(Nc1nc3ccccc3o1)=NC2c1cccc(Cl)c1 (stereo not drawn)	·	·	·	·	·	·	HEK293 tox=?
COCCN(C(=O)COC(=O)c1cc2c(s1)CCCC2)c1c(N)n(Cc2ccccc2)c(=O)[nH]c1=O	50.1µM*	?	·	·	44.7µM*	?
C/C=C(\C)NNC(=O)Cc1ccc(OC)cc1	42.2%	-16.9%	·	·	·	·
O=C(O)/C=C/C(=O)c1ccc2c(c1)CCc1ccccc1-2	1.58µM*	-15.3%	-2.6%	·	35.5µM*	?
Cc1nn(-c2ccccc2)c(C)c1/C=N/NC(=O)c1cc(O)cc(O)c1	60.1%	5.0%	-0.2%	10.2%	-15.9%	·
CCc1nc2ccc(C(=O)NCCc3ccc(OC)c(OC)c3)cc2nc1CC	33.8%	1.6%	6.5%	?	-10.8%	·
Oc1ccc(NCc2ccccc2OCc2ccccc2Cl)cc1	?	-26.3%	6.3%	24.2%	·	?

Compound activity as filed in PubChem.
